We go through 12 compounds from PubChem BioAssay (NCI).

Holding throughout (experiment): NCI-60 one-dose screen, 48 h (100 = growth as untreated, 0 = no growth, -100 = all killed)
What all share (details): 10 µM unless noted

Assay [1] concerns NCI-H23 lung.
The test system of assay [2] is NCI-H226 lung.
For assay [3], the system named is NCI-H322M lung.
Assay [4] relates to HOP-62 NSCLC.
Assay [5] concerns NCI-H460 lung.
Assay [6] deals with HOP-92 NSCLC.
Assay [7] concerns NCI-H522 lung.
The test system of assay [8] is A549/ATCC NSCLC.
For assay [9], the system named is 786-0 renal.
For assay [10], the system named is COLO 205 colon.

Each structure is given as a SMILES string. The panel holds about 83,000 compounds, 20% with a hit somewhere; the sample as a whole holds those more often.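 Activity criterion: percent growth below 10, measured after cells in 96-well plates were exposed to a single compound concentration for 48 hours.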 A number with no mark means an inactive call. The source made the active and inactive calls.

Consider `Cn1cc(Nc2ncnc(-c3ccc(N4CCCC4)c(C#N)c3)n2)cn1`, for which the growth in [1] is 86%; in assay [2] it was 60.6%; in [3], 50.5%; in assay [4] it was 90.3%; in assay [5] it was 50.1%; in assay [6] it was 97.6%. Further, the growth was 8.98% (active) in assay [7], 83.7% in assay [8], 59.8% in assay [9] and 72% in [10].

`Nc1nn2c(-c3cc4cc(Br)ccc4oc3=O)ccnc2c1N=Nc1ccc(Br)cc1`: the growth in assay [1] is -7.78% (active); in assay [2], -25% (active); in assay [3], 23.7%; in [4], -11.9% (active); in assay [5], 15%; in [6], -5.4% (active). Also, the growth in assay [7] was 24.6%; in assay [8], 39.6%; in assay [9], 13.8%; in assay [10], 35.8%.

Regarding `N#Cc1ccc(C(=O)NNC(=O)CSc2nc3sc4c(c3c(=O)n2-c2ccc(Cl)cc2)CCCC4)cc1`, the growth is 33.2% in assay [1]; 54.1% in assay [2]; 51.7% in [3]; 7.62% (active) in [4]; 51.8% in assay [5]; 45.6% in assay [6]. Moreover, the growth is 61.5% in [7], 61.9% in assay [8], 75.5% in [9] and 110% in [10].

Take `COc1ccc2c(c1)N=c1c-2cc2c(O)[nH]c(=S)n2c1=O`: the growth is 43.1% in [1]; 46.1% in assay [2]; 78.1% in [3]; 36.6% in [4]; 83.1% in [5]; 71.3% in assay [6]. The growth was -9.92% (active) in assay [7], 65.8% in assay [8], 35.3% in [9] and 30.7% in assay [10].

For `COC(=O)c1cc(C(C)=O)n2c3ccccc3c3ccccc3c12`, the growth was 78.1% in assay [1]; 61.3% in assay [2]; 104% in assay [3]; 57.9% in assay [4]; 110% in assay [5]; 28.1% in assay [6]. Further, the growth was 86.4% in assay [7], 96.9% in assay [8], 36.6% in [9] and 108% in [10].

Consider `COc1cc(C2CC(c3cc(OC)c(OC)c(OC)c3)=Nc3c(N)nc(N)nc3N2)ccc1Oc1nc(Nc2ccc(F)cc2)nc(N(C)C)n1` (stereo not given), for which the growth in assay [1] is 89.8%; in [2], 106%; in assay [3], 94.4%; in assay [4], 99.9%; in assay [5] it was 42.8%; in [6] it was 38.1%. Moreover, the growth in assay [7] was 56.8%; in [8], 52.9%; in assay [9] it was 36.6%; in [10], 73.9%.

On to `Nc1ccc(-c2ccc3ncnc(N4CCc5cc(F)c(Cl)cc54)c3c2)cn1`, for which the growth was 29.4% in assay [1]; 18.4% in assay [2]; -2.2% (active) in assay [3]; 37.5% in assay [4]; 25.6% in assay [5]; 1.25% (active) in [6]. For the same compound, the growth in [7] is 15.4%; in assay [8] it was 14.2%; in assay [9], -69.8% (active); in assay [10] it was 50%.

Take `N#C/C(=C/c1ccc([N+](=O)[O-])cc1)c1nnc(NC(=O)c2ccc(-n3c(=O)[nH]c4ccccc4c3=O)cc2)s1`: the growth in assay [1] is 91.9%; in assay [2], 87.8%; in [3], 97.5%; in assay [4], 85.6%; in assay [5], 79.2%; in [6], 101%. The growth was 108% in assay [7], 102% in [8], 104% in [9] and 122% in assay [10].

For the compound `FC(F)(F)c1cc2c(Cl)ncnc2n1CCC1CCOCC1`, the growth in assay [1] was -14.4% (active); in [2], 39%; in assay [3], -72.6% (active); in assay [4], 6.11% (active); in [5], -68.8% (active); in assay [6], 71.5%. Moreover, the growth in [7] is -80% (active); in assay [8] it was 97.6%; in assay [9] it was 87.7%; in [10] it was 71.5%.

Take `C=CCSc1nnc(-c2c(C)nc3sccn23)o1`: the growth is 88.7% in [1]; 76.1% in [2]; 84.9% in [3]; 106% in [4]; 95.8% in assay [5]; 72.4% in assay [6]. Moreover, the growth was 89% in assay [7], 92.7% in assay [8], 89.8% in [9] and 107% in assay [10].

Regarding `Cc1ccc(C(=O)Nc2cc(-n3cnc(F)c3)cc(C(F)(F)F)c2)cc1C#Cc1cnc2cccnn12`, the growth was 44.8% in assay [1]; 44.4% in assay [2]; 97.9% in assay [3]; 85.7% in assay [4]; 70.5% in assay [5]; 57.5% in assay [6]. Further, the growth is 64.6% in assay [7], 66.5% in assay [8], 53.3% in assay [9] and 68.5% in [10].

In the case of `O=C(CSc1nnc(-c2ccc(-c3nc4ccc(Cl)cc4[nH]3)cc2)o1)Nc1ccccc1`, the growth in assay [1] is -41.5% (active); in assay [2], -23.7% (active); in assay [3] it was 37.6%; in assay [4] it was -27.1% (active); in [5] it was -48.7% (active); in assay [6], 2.36% (active). For the same compound, the growth in assay [7] was -3.89% (active); in [8] it was -31.9% (active); in [9] it was -59% (active); in assay [10], 75.9%.
